# Laboratory results published in the supplement of paper PMC11732987, “Enantioselective OTUD7B fragment discovery through chemoproteomics screening and high-throughput optimisation” (Communications Chemistry, 2025).
# A number with no mark means an inactive call.
# Key:
# Assay in all cases: log2 ratio of Biotin-Ahx-Ub-VS probe labelling (fragment/DMSO); higher = less target engagement (more negative = stronger competition), active = hit call of the paper (q ≤ 0.05, log2 ratio ≤ -1)
# Settings in all cases: compound concentration: 200 uM; treatment time: 3 h
# [1] = target: USP34 (UniProt Q70CQ2)
# USP34, sequence (Q70CQ2 whole entry, the tested form may be a part): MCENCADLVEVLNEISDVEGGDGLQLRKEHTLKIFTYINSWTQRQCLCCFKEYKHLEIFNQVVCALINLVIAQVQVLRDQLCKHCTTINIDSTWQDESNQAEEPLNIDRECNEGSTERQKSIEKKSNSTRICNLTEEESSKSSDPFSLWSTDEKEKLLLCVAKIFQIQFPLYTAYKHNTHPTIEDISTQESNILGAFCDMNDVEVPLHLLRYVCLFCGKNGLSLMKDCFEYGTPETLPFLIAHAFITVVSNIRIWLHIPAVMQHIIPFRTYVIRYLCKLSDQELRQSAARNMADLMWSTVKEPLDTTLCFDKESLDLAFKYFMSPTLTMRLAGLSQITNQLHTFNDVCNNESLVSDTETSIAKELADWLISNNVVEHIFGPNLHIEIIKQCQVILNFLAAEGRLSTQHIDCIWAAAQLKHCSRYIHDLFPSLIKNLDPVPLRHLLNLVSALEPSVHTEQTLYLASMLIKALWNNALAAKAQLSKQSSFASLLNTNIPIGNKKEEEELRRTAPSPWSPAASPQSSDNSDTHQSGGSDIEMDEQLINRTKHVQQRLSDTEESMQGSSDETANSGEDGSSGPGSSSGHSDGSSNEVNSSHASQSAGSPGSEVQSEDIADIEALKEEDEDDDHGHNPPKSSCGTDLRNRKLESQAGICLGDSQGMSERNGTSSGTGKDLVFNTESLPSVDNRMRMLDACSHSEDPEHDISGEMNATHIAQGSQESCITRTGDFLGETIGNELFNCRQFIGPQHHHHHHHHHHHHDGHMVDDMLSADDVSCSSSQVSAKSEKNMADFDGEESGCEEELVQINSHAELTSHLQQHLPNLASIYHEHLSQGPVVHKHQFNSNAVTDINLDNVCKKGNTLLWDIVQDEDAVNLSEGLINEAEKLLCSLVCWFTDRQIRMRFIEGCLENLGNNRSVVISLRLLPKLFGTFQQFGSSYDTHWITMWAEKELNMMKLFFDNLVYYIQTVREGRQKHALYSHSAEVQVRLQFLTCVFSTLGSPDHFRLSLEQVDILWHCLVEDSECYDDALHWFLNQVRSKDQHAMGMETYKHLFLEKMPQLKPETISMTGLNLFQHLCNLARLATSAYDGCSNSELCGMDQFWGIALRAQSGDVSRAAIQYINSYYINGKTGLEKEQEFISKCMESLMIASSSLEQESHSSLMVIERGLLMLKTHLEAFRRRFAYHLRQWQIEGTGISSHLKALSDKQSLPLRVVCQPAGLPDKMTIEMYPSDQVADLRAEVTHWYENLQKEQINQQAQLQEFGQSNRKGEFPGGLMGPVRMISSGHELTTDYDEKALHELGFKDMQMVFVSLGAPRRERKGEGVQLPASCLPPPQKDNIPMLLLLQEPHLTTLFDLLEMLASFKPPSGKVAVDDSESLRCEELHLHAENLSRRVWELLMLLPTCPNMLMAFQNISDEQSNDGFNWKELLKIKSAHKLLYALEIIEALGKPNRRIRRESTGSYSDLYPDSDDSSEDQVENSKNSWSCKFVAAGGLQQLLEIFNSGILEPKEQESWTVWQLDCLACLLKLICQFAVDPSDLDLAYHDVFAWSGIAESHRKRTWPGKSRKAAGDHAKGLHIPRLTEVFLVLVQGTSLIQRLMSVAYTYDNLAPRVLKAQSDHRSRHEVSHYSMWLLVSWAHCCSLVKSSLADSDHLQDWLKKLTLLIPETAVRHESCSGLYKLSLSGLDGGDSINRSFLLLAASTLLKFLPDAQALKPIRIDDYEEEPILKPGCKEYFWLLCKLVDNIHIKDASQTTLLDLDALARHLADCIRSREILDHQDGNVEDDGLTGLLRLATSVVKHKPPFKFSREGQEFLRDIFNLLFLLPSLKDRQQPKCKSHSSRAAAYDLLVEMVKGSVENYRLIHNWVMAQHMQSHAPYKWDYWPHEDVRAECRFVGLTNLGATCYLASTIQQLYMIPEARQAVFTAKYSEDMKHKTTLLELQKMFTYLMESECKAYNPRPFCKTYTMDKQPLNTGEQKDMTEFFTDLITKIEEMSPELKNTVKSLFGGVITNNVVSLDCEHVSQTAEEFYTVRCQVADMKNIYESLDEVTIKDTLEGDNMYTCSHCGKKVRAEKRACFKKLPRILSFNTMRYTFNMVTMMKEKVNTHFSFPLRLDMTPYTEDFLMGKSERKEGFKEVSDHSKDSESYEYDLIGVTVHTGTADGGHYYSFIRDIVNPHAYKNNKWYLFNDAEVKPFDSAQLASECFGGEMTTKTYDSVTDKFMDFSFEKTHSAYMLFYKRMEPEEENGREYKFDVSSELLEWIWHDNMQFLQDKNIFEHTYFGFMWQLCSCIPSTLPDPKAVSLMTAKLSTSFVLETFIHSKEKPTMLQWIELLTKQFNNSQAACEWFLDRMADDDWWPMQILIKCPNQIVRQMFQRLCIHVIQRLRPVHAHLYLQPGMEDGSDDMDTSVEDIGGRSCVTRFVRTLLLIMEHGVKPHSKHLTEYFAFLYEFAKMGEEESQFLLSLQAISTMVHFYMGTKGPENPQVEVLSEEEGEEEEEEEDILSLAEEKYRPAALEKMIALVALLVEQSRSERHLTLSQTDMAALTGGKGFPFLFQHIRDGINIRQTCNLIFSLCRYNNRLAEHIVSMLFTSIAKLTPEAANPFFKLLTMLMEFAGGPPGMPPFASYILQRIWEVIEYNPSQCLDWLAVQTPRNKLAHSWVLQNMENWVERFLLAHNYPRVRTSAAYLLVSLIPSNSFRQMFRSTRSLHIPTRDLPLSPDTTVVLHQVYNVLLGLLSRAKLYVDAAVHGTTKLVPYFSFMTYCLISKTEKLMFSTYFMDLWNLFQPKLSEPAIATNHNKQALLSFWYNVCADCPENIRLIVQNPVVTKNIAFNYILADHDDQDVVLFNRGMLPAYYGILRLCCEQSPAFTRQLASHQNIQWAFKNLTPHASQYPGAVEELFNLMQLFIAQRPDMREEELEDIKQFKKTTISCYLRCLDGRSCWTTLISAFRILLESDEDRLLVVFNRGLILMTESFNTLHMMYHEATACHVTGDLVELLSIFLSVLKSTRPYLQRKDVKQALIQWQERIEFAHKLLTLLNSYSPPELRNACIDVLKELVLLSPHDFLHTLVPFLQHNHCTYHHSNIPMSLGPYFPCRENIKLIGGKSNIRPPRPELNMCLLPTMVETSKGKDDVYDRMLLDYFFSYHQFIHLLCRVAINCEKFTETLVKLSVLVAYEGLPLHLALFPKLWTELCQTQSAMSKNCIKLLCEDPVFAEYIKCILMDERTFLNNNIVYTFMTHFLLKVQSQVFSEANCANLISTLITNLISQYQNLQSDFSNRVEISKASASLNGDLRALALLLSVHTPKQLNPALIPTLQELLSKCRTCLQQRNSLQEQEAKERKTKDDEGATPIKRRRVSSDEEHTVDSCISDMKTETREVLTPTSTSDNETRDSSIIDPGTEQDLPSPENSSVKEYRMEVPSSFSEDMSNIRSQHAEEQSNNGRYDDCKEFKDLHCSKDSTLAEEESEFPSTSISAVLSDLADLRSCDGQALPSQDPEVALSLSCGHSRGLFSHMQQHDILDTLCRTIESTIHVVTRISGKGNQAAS
# Outline: (§1)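 HEK293T lysate in Tris/CHAPS/IGEPAL buffer with protease inhibitors (495 µg per sample) was given fragment at 200 µM or vehicle for 3 h, in triplicate. It then received Biotin-Ahx-Ub-VS at 0.5 µM final for 1 h. Labelled DUBs were NeutrAvidin-enriched, digested with LysC and trypsin, and run by diaPASEF LC-MS/MS. Values are average log2 fragment/vehicle ratios by unpaired t-test on global-median-normalised Spectronaut quantities of proteins with ≥2 unique peptides.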
# [2] = target: T1, USP36 (UniProt Q9P275)
# T1 sequence (whole entry): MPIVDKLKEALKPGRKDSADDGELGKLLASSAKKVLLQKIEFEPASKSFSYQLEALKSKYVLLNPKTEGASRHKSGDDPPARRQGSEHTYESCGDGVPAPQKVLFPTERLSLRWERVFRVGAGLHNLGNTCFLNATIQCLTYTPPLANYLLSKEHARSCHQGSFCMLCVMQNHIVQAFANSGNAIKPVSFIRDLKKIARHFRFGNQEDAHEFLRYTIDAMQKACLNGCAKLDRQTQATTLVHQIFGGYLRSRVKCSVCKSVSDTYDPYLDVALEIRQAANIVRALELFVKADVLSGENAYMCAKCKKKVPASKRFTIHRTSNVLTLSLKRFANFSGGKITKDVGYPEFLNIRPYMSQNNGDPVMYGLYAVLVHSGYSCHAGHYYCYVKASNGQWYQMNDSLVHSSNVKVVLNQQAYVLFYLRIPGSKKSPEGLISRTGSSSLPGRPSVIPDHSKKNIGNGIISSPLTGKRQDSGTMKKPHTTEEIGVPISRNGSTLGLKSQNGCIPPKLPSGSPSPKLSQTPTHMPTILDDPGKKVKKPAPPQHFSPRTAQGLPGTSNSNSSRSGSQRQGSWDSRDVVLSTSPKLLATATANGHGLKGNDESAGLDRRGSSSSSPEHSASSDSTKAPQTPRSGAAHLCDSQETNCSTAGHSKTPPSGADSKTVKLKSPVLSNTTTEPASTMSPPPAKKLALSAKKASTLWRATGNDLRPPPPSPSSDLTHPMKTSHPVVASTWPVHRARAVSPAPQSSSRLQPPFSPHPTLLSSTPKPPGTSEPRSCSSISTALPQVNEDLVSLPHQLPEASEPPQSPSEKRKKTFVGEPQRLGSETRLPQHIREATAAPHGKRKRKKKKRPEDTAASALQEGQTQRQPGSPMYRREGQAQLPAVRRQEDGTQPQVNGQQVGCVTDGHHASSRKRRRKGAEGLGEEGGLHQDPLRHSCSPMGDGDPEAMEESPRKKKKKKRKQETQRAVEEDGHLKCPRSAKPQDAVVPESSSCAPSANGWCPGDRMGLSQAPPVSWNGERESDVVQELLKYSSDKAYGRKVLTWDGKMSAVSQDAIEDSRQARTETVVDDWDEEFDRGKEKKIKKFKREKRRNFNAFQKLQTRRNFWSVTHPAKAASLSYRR
# Outline: as §1
# [3] = target: T2, USP38 (UniProt Q8NB14)
# T2 sequence (whole entry): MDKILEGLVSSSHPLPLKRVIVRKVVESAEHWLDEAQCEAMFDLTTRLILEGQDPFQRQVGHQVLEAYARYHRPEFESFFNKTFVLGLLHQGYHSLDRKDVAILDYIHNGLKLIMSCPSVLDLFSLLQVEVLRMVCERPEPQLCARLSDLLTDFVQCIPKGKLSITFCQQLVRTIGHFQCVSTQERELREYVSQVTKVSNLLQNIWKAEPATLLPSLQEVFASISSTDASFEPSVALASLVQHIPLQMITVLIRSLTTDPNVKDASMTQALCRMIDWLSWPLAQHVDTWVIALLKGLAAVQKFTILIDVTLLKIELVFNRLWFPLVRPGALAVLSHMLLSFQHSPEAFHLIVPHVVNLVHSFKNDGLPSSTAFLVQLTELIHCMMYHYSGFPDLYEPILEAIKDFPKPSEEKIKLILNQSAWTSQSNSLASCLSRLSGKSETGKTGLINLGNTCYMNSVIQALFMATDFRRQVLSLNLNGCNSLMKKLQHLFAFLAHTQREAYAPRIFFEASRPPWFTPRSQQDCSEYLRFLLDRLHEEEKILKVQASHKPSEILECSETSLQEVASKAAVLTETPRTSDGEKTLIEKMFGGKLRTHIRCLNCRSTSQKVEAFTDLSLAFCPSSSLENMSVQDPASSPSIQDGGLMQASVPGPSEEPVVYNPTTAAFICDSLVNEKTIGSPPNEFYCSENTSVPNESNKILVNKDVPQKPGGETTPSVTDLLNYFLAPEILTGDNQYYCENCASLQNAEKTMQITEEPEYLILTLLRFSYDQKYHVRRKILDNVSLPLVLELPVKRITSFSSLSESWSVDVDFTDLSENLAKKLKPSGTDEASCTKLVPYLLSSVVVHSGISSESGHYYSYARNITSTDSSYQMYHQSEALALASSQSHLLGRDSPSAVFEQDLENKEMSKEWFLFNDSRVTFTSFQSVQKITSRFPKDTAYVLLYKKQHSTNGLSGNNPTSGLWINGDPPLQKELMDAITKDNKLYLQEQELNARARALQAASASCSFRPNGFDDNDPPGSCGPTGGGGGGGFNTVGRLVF
# Outline: as §1
# [4] = target: T3, USP39 (UniProt Q53GS9)
# T3 sequence (whole entry): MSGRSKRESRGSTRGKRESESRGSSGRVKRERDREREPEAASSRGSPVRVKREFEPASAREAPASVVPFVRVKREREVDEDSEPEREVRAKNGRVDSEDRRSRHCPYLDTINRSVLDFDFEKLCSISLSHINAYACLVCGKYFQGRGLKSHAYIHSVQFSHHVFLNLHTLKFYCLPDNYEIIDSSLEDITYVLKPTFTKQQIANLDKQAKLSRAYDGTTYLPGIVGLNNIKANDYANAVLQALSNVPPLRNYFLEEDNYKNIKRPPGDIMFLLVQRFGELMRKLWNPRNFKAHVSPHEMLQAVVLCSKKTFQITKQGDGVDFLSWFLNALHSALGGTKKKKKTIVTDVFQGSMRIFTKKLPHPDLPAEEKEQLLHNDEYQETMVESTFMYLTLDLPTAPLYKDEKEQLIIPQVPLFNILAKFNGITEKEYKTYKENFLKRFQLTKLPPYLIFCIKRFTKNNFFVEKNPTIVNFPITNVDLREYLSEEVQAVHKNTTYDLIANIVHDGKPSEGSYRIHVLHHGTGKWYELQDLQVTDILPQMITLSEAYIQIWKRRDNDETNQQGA
# Outline: as §1
# [5] = target: T4, USP4 (UniProt Q13107)
# T4 sequence (whole entry): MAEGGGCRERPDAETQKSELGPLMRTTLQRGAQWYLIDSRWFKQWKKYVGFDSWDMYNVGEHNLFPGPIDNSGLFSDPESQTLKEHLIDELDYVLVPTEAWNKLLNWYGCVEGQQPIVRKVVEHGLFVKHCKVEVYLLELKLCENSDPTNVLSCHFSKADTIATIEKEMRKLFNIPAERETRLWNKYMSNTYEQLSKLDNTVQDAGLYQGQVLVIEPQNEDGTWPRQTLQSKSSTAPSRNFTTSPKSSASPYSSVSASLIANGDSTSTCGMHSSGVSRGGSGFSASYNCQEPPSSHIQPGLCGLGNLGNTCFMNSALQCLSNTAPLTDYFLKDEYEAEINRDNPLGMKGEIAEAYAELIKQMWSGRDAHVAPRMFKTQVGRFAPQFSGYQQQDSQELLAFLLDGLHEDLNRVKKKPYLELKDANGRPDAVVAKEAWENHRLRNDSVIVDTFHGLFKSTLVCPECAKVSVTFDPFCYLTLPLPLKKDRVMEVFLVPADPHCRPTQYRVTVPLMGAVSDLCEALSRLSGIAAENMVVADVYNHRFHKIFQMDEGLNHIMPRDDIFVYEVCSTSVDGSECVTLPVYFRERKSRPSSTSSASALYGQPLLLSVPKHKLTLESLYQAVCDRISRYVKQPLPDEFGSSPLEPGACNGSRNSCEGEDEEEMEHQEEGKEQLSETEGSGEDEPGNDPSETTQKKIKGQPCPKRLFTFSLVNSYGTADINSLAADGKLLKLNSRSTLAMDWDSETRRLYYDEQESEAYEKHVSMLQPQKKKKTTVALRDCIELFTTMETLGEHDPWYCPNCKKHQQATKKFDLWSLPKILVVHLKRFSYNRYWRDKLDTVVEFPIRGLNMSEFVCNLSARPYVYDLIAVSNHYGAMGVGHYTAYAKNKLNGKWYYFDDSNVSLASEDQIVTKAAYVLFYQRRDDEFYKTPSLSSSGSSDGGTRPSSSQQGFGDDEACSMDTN
# Outline: as §1
structure (smiles),measurement,setting,value
O=C(CCl)N1CC=C(c2c[nH]c3ccccc23)CC1,log2 ratio of Biotin-Ahx-Ub-VS probe labelling,[1],-0.9
same,log2 ratio of Biotin-Ahx-Ub-VS probe labelling,[2],0.0858
same,log2 ratio of Biotin-Ahx-Ub-VS probe labelling,[3],-0.476
same,log2 ratio of Biotin-Ahx-Ub-VS probe labelling,[4],0.536
same,log2 ratio of Biotin-Ahx-Ub-VS probe labelling,[5],-1.2 (active)
